Shown are actives, neighbours in structure and some others; about 3.6% of the full set was active somewhere.
Mdm2-MdmX inh: disrupts the human Mdm2-MdmX interaction. 3% of 330,000 active. inhibition, % at 8 µM. O15151+Q00987. SaOS-2 split-luciferase Mdm2/MdmX complementation, luminescence. AID 485346;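 active = inhibition of at least 50% at 8 µM in the primary screen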
HSP90 inh: blocks HSP90-mediated luciferase refolding in reticulocyte lysate; 0.91% of 290,000 active; AID 1789; Rabbit reticulocyte lysate, luciferase refolding luminescence, 3 h; inhibition, % at 5.6 µM;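 active = inhibition above the screen-wide mean plus 3 SD, computed separately per campaign, cut at about 16% in these data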;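 note: inhibitors lower the luminescence because luciferase stays unfolded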
LGR2 inh: inhibitors of bursicon-induced Drosophila LGR2 receptor cAMP signaling; HEK293 LGR2, CRE-luciferase, bursicon-stimulated, 4 h; inhibition, % at 9.99 µM; 0.35% of 380,000 active;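 active = drop in luminescence signal, shown as inhibition above about 50% in the replicate tests, limit read from the data, passing the limit was not always enough; inconclusive = probably only some replicates passing the limit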;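 note: agonist challenge used bursicon conditioned medium at about half maximal strength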
Peg3 promoter: Peg3 promoter activity inhibition; HeLa PEG-Prom luciferase reporter, luminescence, overnight; inhibition, % at 20 µM; 1.7% of 360,000 active; AID 588405;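 active = inhibition of at least 50% at 20 µM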
KKLEB tox: CF airway cell cytotoxicity counter-screen | 0.36% of 360,000 active | KKLEB CF airway cells viability, ATPlite luminescence, overnight; active compounds read low; cells stimulated with P. aeruginosa culture filtrate | activity change (cytotoxicity), % at 5 µM | AID 602141;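 active = corrected activity change at or below -50% at 5 µM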
CF NFkB block: cystic fibrosis NF-kB activation inhibition | KKLEB NF-kB-GFP reporter, PAF-induced, GFP fluorescence overnight | inhibition, % at 5 µM | 0.86% of 360,000 active | AID 588850;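 active = at least 50% inhibition at 5 µM, scaled per plate between neutral and stimulator controls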;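 note: PAF is a Pseudomonas aeruginosa culture filtrate used as stimulus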
Mdm2 MdmX conf: human Mdm2/MdmX binding inhibition, confirmed. shares compounds with Mdm2-MdmX inh. luminescent assay. inhibition, % at 8 µM. 55% of 10,000 active. AID 489028; in the data active = inhibition above about 40%
Full FLuc ctr: counter-screen for Mdm2/MdmX inhibitors: full-length luciferase; 77% of 6,200 active; shares compounds with Mdm2-MdmX inh; AID 504607; SaOS-2 full-length luciferase counterscreen, luminescence; inhibition, % at 8 µM;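 active = mean inhibition at 8 µM reaching about 37%, which flags the compound as non-specific, limit read from the data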;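 note: p53-null SaOS-2 cells with luciferase driven by a doxycycline-inducible promoter; compound on cells about two nights before reading with doxycycline added after day one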
Large screens that a line does not name were inactive (follow-up assays come after a bar, where shown).

O=C(CCCN1C(=O)/C(=C\c2cccs2)SC1=S)Nc1ccccn1	Mdm2-MdmX inh 70.4 | Mdm2 MdmX conf 63.7 | Full FLuc ctr 38.2
CCOc1cccc(-c2nnc3sc(-c4cc(OC)c(OC)c(OC)c4)nn23)c1	Mdm2-MdmX inh 61 | Mdm2 MdmX conf inactive
COc1cccc(/C=C2\SC(=S)N(CCC(=O)NCCc3ccc(O)cc3)C2=O)c1	Mdm2-MdmX inh 99.5, Peg3 promoter 95.4 | Mdm2 MdmX conf 84.0 | Full FLuc ctr inactive
C#CCn1c(=NC(=O)c2cccs2)sc2cccc(OCC)c21	Mdm2-MdmX inh 64 | Mdm2 MdmX conf inactive
C[C@]12c3[nH]c4cc(-c5ccco5)ccc4c3CCN1C(=O)[C@@H](CC(=O)NCc1cccc(C(F)(F)F)c1)C[C@@H]2C(=O)N1CCOCC1	none (no result: HSP90 inh)
Cc1ccccc1N(Cc1cc(=O)[nH]c2ccccc12)C(=O)C(C)C	none
CCOC(=O)c1c(NC(=O)c2cccs2)sc2c1CCN(C(=O)OCC)C2	Mdm2-MdmX inh 64.9 (no result: LGR2 inh) | Mdm2 MdmX conf inactive
O=S(=O)(/N=C/c1ccccc1O)c1cccs1	none (no result: LGR2 inh)
COc1ccc(C(=O)Nc2ccccc2C(N)=O)cc1	none
O=C(N/N=C/c1cc(Br)ccc1OC(=O)c1ccc(Br)cc1)c1ccncc1	none
CC(C)NC(=O)N(C)C[C@H]1Oc2ncc(-c3ccc(C(=O)N(C)C)cc3)cc2C(=O)N([C@H](C)CO)C[C@@H]1C	none (no result: Mdm2-MdmX inh, HSP90 inh, Peg3 promoter, KKLEB tox, CF NFkB block)
C[C@@H]1CN([C@H](C)CO)C(=O)c2cc(NS(=O)(=O)c3ccccc3)ccc2O[C@H]1CN(C)Cc1ccncc1	none (no result: Mdm2-MdmX inh, HSP90 inh, Peg3 promoter, KKLEB tox, CF NFkB block)
c1ccc2c(c1)ccc1ccccc12	none (no result: HSP90 inh)
CN1CCN(c2ccc([N+](=O)[O-])cc2C(=O)c2ccc(Br)cc2)CC1	Mdm2-MdmX inh 54.2 (no result: LGR2 inh) | Mdm2 MdmX conf 59.5 | Full FLuc ctr 60.0
Cc1ccc(C(=O)N2CCCCC2)cc1NC1=C(Cl)C(=O)N(Cc2ccccc2)C1=O	Mdm2-MdmX inh 56 (no result: HSP90 inh) | Mdm2 MdmX conf 50 | Full FLuc ctr 64
CCOc1ccc(S(=O)(=O)NCc2ccncc2)cc1NC(=O)c1ccccc1F	Mdm2-MdmX inh 67 | Mdm2 MdmX conf inactive
O=C1C=CC(=O)N1CCNc1ncc(C(F)(F)F)cc1Cl	Mdm2-MdmX inh 63, Peg3 promoter 108, CF NFkB block 60 | Mdm2 MdmX conf 68 | Full FLuc ctr 53
O=C(NC1CCCC1)C(c1ccc(F)cc1)N(Cc1ccccc1Cl)C(=O)CCl (stereo not drawn)	Mdm2-MdmX inh 55.2 | Mdm2 MdmX conf inactive
CCOc1ccc(-c2[nH]ncc2Oc2ccccc2OC)c(O)c1	none (no result: LGR2 inh)
CC1CC(=O)c2c(cc3c(-c4c(O)cc(O)c5c(O)c6c(cc45)OC(C)CC6=O)c(O)cc(O)c3c2O)O1 (stereo not drawn)	Mdm2-MdmX inh 100, Peg3 promoter 105, CF NFkB block 53 (no result: LGR2 inh) | Mdm2 MdmX conf 93 | Full FLuc ctr inactive
CCN(CC)CCNCc1cc(Cl)c(OCC(=O)Nc2ccccc2)c(OC)c1	none
O=C(Nc1nc(-c2ccccc2)cs1)C1COc2ccccc2O1 (stereo not drawn)	none (no result: LGR2 inh)
CCOC(=O)c1ccc(Oc2cc(C)nc(SC)n2)cc1	Mdm2-MdmX inh 55.7 (no result: LGR2 inh) | Mdm2 MdmX conf 57.8 | Full FLuc ctr 49.0
COc1ccccc1NC(=O)c1c(Nc2ccccc2C)sc(C(=O)Nc2cccc(Cl)c2)c1N	Mdm2-MdmX inh 75 | Mdm2 MdmX conf inactive
Cc1cc(=O)oc2cc(OCC(=O)N3c4ccccc4CC3C)ccc12 (stereo not drawn)	Mdm2-MdmX inh 50.6 | Mdm2 MdmX conf 62.0 | Full FLuc ctr 46.3
O=C(C[C@H]1C=C[C@@H](NC(=O)c2cccc(F)c2)[C@H](CO)O1)Nc1nccs1	none (no result: Mdm2-MdmX inh, HSP90 inh, Peg3 promoter, KKLEB tox, CF NFkB block)
COc1ccc(C(NC(=O)CC(C)C)c2c(O)ccc3ccccc23)cc1 (stereo not drawn)	none
COc1ccc(-c2cn(-c3ccc(OC)cc3)c3[n+]2-c2ccccc2CC3)cc1	Mdm2-MdmX inh 57 | Mdm2 MdmX conf inactive
C[C@@]12C(=O)N(c3ccccc3)C(=O)N1[C@@H]1c3ccccc3OC[C@@H]1[C@H]2c1ccccc1	none (no result: HSP90 inh)
O=C(c1ccc(Br)cc1)c1cc([N+](=O)[O-])ccc1N1CCCCC1	Mdm2-MdmX inh 58.1 (no result: LGR2 inh) | Mdm2 MdmX conf 51.7 | Full FLuc ctr 95.0
C[C@H](CO)N1C[C@H](C)[C@H](CN(C)C(=O)C2CCC2)Oc2ncc(C#CC3(O)CCCC3)cc2C1=O	none (no result: Mdm2-MdmX inh, HSP90 inh, Peg3 promoter, KKLEB tox, CF NFkB block)
COc1ccc(S(=O)(=O)NCc2cccnc2)cc1NC(=O)c1ccccc1	none
COc1cccc(-c2nnc3sc(-c4ccc(C)cc4)nn23)c1	Mdm2-MdmX inh 56 (no result: LGR2 inh, Peg3 promoter, KKLEB tox, CF NFkB block) | Mdm2 MdmX conf 60 | Full FLuc ctr 47
C[C@@H]1CN([C@H](C)CO)C(=O)c2cccc(NC(=O)c3ccc(-c4nccs4)cc3)c2O[C@@H]1CN(C)Cc1ccc(C(=O)O)cc1	none (no result: Mdm2-MdmX inh, HSP90 inh, Peg3 promoter, KKLEB tox, CF NFkB block)
CC(C)c1ccc(OCC(O)CNC(C)c2ccccc2)cc1 (stereo not drawn)	Mdm2-MdmX inh 52 | Mdm2 MdmX conf inactive
C=CCn1c(O)c(N=NC(=S)Nc2cccc(C)c2)c2ccccc21	Mdm2-MdmX inh 61.0 | Mdm2 MdmX conf 55.4 | Full FLuc ctr inactive
C[C@H](CO)N1C[C@H](C)[C@H](CN(C)S(=O)(=O)c2cn(C)cn2)Oc2ccc(NC(=O)CCN3CCOCC3)cc2C1=O	none (no result: Mdm2-MdmX inh, HSP90 inh, Peg3 promoter, KKLEB tox, CF NFkB block)
Cc1[nH]n(-c2ccccc2)c(=O)c1N=Nc1ccccc1O	Mdm2-MdmX inh 59 | Mdm2 MdmX conf 58 | Full FLuc ctr 42

High-throughput results as filed in PubChem.
